# Assay results from PubChem BioAssay.
# Inconclusive results are not listed. Calls of active or inactive are those of the source.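 Rule for the calls, unless noted: active = GFP signal, as percent of the solvent control, above the screen mean plus 3 SD, about 149; inconclusive = no reading because the compound's own fluorescence upset strain identification; inactive = the rest.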 Square brackets hold non-standard residues; d marks the D form. Peptide text beside a SMILES is read from it. ξ: configuration not given here. ξV = CC(C)C(N)C(=O)O
# Experiments:
# [1] = rapamycin-like changes in RPL19A-GFP expression – cell-based, S. cerevisiae, multiplex flow cytometry, primary screen (AID 1862; in the data active = percent of DMSO control GFP below about 86%;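 note: lower values mimic rapamycin by blocking the RPL19A rise seen in DMSO cells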); settings: S. cerevisiae RPL19A-GFP strain, flow cytometry fluorescence, 3 h; at 10 µM; stronger effect = lower value
# [2] = TOR pathway GLN3 branch reporter MEP2-GFP changes – S. cerevisiae, multiplex flow cytometry, primary screen (AID 1867;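 active = GFP response, as percent of the DMSO control, above the screen-wide mean plus 3 SD, about 139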;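 note: median GFP channel fluorescence of barcode-gated MEP2-GFP cells measured by flow cytometry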); settings: S. cerevisiae MEP2-GFP strain, 3 h, at 10 µM, stronger effect = higher value, 100% means same as DMSO wells
# [3] = TOR pathway RTG branch CIT2 reporter changes – S. cerevisiae, GFP fusion, multiplex flow cytometry, primary screen (AID 1870;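 active = percent response above a set limit, the screen-wide mean plus 3 SD, cut at about 130% in these data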;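 note: barcoded CIT2-GFP strain pooled with four other GFP strains with rapamycin as positive control; median GFP fluorescence per well over plate mean of DMSO wells so 100% = DMSO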); settings: S. cerevisiae CIT2-GFP expression, 3 h, at 10 µM, stronger effect = higher value
# [4] = TOR pathway LAP4-GFP level changes – S. cerevisiae, multiplex flow cytometry, primary screen (AID 1873); settings: S. cerevisiae LAP4-GFP expression, 3 h, at 10 µM, stronger effect = higher value
# [5] = yeast AGP1-GFP level changes, GLN3 branch – cell-based, multiplex flow cytometry, S. cerevisiae, primary screen (AID 1887;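 active = GFP signal above the screen-wide mean plus 3 SD, that is over about 124.5% of the solvent control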;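 note: AGP1-GFP fusion strain of S. cerevisiae within a five-strain barcoded multiplex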); settings: 3 h, at 10 µM, stronger effect = higher value
# [6] = reduced mouse 2C T cell binding to pMHC/ICAM-1 vesicles – MLPCN validation set, flow cytometry, LFA-1/ICAM-1 modulator project, pilot screen (AID 2523;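 active = response below a set limit, under 55% cells CD8-positive and vesicle-bound, and CD8 cells' 90th-percentile brightness under 279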;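 for vesicle binding response: mean PE anti-B7-1 fluorescence of CD8+ cells relative to row control; 100% = QL9-loaded vesicles with DMSO vehicle in the same plate row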); settings: 2C mouse CD8+ T cells, at 7 µM, stronger effect = lower value; double positive events: measured here: CD8+/vesicle+ event percentage
# [7] = biological target: Integrin beta-1 (Homo sapiens) + Integrin alpha-4 (Homo sapiens) (UniProt P13612+P05556); assay: alpha4beta1 integrin LIBS antibody binding reduction – U937 cells, HUTS-21 mAb, flow cytometry, validation set, VLA-4 allosteric modulator project, pilot screen (AID 2674;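 active = inhibition above 50%, about 3 SD of the validation set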;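 note: antibody binding induced by the VLA-4 ligand LDV present at three times its Kd; 0% = LDV ligand with antibody and no compound and 100% = antibody without LDV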); settings: HUTS-21 LIBS mAb binding, at 6.7 µM, stronger effect = higher value, binding induced by LDV ligand
# Integrin beta-1 (Homo sapiens) + Integrin alpha-4 (Homo sapiens), sequence (P05556 whole entry, looked up): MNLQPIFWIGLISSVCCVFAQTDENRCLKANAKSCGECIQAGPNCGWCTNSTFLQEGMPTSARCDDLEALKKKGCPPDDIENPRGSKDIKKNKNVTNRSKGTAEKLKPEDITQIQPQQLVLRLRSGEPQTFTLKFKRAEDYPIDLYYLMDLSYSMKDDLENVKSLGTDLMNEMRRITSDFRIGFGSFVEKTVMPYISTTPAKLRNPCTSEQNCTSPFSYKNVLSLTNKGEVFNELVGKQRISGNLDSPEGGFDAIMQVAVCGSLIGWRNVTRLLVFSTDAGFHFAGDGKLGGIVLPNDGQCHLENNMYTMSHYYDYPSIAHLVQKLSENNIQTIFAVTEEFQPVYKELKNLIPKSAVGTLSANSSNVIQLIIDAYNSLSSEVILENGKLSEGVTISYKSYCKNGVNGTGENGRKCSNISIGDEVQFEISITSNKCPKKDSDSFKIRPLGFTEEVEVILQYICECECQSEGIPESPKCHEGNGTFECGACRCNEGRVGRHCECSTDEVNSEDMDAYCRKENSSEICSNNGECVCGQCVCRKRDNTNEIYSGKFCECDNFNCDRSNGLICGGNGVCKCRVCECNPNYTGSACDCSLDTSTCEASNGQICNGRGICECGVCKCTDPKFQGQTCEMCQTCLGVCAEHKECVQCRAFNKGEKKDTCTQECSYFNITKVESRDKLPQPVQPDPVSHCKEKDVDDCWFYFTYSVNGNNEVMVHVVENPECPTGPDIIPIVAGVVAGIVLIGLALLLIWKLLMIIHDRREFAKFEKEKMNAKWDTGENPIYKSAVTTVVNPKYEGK
# Integrin beta-1 (Homo sapiens) + Integrin alpha-4 (Homo sapiens), sequence (P13612 whole entry, looked up): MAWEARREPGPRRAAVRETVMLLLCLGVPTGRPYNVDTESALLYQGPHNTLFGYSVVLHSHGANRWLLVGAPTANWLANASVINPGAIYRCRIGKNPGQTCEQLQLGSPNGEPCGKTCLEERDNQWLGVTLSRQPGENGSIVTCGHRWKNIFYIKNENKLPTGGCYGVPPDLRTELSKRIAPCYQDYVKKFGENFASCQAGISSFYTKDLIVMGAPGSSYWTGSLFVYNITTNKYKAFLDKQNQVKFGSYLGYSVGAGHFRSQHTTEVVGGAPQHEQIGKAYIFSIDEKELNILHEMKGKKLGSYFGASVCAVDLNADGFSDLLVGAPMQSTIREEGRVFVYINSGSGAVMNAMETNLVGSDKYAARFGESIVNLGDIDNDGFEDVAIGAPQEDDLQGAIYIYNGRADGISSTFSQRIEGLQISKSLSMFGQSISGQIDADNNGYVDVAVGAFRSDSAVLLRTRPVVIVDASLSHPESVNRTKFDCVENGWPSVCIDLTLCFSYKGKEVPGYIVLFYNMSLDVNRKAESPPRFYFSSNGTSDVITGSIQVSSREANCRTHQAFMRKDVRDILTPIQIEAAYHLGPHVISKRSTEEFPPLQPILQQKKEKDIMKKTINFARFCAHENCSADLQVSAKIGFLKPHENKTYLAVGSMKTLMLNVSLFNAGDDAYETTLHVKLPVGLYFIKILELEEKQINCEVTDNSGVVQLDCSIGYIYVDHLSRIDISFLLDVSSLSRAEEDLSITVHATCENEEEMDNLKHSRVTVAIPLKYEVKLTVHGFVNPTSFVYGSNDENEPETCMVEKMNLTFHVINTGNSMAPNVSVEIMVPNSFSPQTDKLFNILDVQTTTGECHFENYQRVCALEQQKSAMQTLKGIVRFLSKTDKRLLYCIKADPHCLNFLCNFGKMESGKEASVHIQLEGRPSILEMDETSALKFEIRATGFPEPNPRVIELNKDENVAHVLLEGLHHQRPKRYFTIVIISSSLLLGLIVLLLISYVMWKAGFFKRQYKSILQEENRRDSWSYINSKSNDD
# [8] = calorie-restriction mimetic ROS inhibitors, yeast – validation compound set, pilot screen (AID 2706;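 active = superoxide response below 65% of plate, a cut near 3 SD across the whole screen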;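 note: yeast exposed to compound for one week at 30 degrees C before staining; 100% = mean of all compound wells on the same plate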); settings: S. cerevisiae aging, superoxide DHE fluorescence; at 10 µM; stronger effect = lower value
# [9] = biological target: Beta-adrenergic receptor kinase 1 (Homo sapiens) (UniProt P25098); assay: GRK2 binders displacing RNA aptamer, biochemical, validation, human GRK2, bead flow cytometry (AID 488806;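 active = aptamer binding inhibition above 30%, about 3 SD of noise from non-fluorescent compounds; inactive = inhibition at or below 30%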); settings: bead-bound GRK2, FAM-aptamer displacement, at 10 µM, stronger effect = higher value
# Beta-adrenergic receptor kinase 1 (Homo sapiens), sequence (P25098 whole entry, looked up): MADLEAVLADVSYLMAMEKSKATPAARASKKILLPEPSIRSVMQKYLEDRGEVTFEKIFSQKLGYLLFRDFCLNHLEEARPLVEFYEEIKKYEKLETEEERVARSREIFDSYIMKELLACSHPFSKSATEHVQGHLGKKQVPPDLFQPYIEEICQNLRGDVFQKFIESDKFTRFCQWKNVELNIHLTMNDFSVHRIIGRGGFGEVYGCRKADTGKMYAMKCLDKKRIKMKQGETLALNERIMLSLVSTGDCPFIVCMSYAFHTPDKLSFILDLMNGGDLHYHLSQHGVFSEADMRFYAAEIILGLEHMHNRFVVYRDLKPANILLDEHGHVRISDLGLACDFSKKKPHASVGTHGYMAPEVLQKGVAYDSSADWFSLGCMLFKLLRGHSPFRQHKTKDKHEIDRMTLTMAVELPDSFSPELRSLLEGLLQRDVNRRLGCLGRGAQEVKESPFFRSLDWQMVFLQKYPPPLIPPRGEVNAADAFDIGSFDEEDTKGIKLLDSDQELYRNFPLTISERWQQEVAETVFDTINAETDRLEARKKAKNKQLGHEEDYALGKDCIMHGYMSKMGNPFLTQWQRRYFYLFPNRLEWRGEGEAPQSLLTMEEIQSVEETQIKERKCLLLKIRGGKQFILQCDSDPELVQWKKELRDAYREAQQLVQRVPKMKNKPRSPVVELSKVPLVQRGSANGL
# [10] = biological target: Beta-2 adrenergic receptor (Homo sapiens) (UniProt P07550); assay: agonist-induced loss of surface beta2AR – cell-based, FAP fluorogen, flow cytometry, validation set, pilot screen (AID 504459;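 active = percent response above 42, roughly 3 SD of non-fluorescent test compounds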;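 note: agonist-driven loss of surface beta2AR via internalization measured by FAP dye flow cytometry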); settings: Am2.2-beta2AR cells, at 10 µM, stronger effect = higher value
# Beta-2 adrenergic receptor (Homo sapiens), sequence (P07550 whole entry, looked up): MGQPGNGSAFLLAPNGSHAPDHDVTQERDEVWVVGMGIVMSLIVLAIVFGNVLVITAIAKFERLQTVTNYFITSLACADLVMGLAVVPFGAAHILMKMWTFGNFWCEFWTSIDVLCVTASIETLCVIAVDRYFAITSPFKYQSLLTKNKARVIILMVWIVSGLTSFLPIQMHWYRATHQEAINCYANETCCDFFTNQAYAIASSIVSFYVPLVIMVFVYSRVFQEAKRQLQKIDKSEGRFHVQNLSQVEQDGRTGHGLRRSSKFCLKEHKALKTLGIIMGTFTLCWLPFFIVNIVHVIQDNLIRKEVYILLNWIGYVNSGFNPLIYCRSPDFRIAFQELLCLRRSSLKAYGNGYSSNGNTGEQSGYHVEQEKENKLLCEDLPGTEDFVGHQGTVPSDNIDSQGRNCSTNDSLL
# [11] = biological target: AP-2 complex subunit beta (Homo sapiens) (UniProt P63010); assay: beta-arrestin/AP2 interaction blockers – biochemical, validation set, GST-AP2 beads, flow cytometry, pilot screen (AID 504541;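 active = inhibition above 54%, about 3 SD of non-fluorescent compounds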;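 note: AP2 carries R879A mutation and is captured from E. coli lysate; bead-bound FITC arrestin peptide fluorescence measuring arrestin peptide binding to AP2; 0% = DMSO wells and 100% = excess unlabeled arrestin peptide control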); settings: FITC arrestin peptide, at 10 µM, stronger effect = higher value, AP2 beta2 appendage fragment, R879A mutant
# AP-2 complex subunit beta (Homo sapiens), sequence (P63010 whole entry, looked up, the tested form may be a part, one chain of several): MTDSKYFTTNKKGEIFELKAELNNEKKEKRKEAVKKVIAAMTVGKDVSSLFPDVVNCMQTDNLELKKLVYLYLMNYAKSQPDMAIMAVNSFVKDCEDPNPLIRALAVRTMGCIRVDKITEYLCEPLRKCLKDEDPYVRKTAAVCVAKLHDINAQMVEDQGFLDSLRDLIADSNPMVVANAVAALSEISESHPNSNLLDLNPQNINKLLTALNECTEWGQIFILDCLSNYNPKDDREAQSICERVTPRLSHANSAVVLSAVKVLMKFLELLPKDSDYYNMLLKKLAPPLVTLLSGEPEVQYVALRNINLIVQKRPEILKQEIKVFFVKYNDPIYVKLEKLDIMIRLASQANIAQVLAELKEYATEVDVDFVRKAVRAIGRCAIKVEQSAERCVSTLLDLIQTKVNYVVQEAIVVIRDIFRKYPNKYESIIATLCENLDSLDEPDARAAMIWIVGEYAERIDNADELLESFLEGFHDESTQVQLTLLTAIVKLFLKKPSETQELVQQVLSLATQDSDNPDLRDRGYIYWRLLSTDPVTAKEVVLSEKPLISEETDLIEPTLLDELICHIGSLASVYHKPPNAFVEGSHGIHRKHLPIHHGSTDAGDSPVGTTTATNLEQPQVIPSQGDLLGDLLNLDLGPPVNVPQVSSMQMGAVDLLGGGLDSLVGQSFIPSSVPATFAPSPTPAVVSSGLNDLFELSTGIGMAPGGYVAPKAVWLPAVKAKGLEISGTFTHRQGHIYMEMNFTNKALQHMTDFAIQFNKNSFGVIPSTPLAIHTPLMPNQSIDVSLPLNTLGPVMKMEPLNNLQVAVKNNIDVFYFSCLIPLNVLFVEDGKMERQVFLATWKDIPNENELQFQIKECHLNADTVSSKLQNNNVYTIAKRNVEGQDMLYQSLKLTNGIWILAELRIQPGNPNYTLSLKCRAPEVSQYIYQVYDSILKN
# [12] = cytosolic pH regulators acting via V-ATPase – S. cerevisiae, pHLuorin, HTS validation (AID 504600; in the data active = response above about 15%;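 note: plate controls were DMSO for no effect and reference compound for full effect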); settings: V-ATPase proton transport, at 10 µM, stronger effect = higher value
# [13] = system: anti-desmoglein-3 scFv antibody binding to human DSG3; assay: blockers of pathogenic pemphigus antibody–desmoglein-3 binding – biochemical, validation compound set, bead-based, flow cytometry, pilot screen (AID 588368;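 active = binding below the plate cutoff, the plate median minus 3 SD, with a reading above zero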;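 note: signal is the median channel fluorescence of bead-bound GFP antibody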); settings: Protein G beads, DSG3-Fc, scFv-GFP binding, at 10 µM, stronger effect = lower value
# [14] = Nile Red efflux blockade in pump-expressing yeast – validation compound set, multiplex, phenotypic, pilot screen (AID 588506;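 active = efflux inhibition above 0.42, the validation set average plus 4 SD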;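 note: Nile Red retained in cells so higher fluorescence means more efflux inhibition; 0 = negative control wells and 1 = enniatin B 25 µM full block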); settings: S. cerevisiae pump-expressing triplex, Nile Red efflux flow cytometry; at 10 µM; stronger effect = higher value; the pumps come from Candida albicans
# [15] = biological target: ATP-binding cassette sub-family B member 6 (Homo sapiens) (UniProt Q9NP58); assay: blockers of ABCB6-driven porphyrin uptake – K562-ABCB6 cells, flow cytometry, validation set, pilot screen (AID 588550;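 active = inhibition above the screen-wide mean plus 3 SD, about 51%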;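 note: 0% = DMSO wells and 100% = benzethonium chloride 70 µM positive control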); settings: K562-ABCB6 porphyrin accumulation, 1 h, at 10 µM, stronger effect = higher value
# ATP-binding cassette sub-family B member 6 (Homo sapiens), sequence (Q9NP58 whole entry, looked up): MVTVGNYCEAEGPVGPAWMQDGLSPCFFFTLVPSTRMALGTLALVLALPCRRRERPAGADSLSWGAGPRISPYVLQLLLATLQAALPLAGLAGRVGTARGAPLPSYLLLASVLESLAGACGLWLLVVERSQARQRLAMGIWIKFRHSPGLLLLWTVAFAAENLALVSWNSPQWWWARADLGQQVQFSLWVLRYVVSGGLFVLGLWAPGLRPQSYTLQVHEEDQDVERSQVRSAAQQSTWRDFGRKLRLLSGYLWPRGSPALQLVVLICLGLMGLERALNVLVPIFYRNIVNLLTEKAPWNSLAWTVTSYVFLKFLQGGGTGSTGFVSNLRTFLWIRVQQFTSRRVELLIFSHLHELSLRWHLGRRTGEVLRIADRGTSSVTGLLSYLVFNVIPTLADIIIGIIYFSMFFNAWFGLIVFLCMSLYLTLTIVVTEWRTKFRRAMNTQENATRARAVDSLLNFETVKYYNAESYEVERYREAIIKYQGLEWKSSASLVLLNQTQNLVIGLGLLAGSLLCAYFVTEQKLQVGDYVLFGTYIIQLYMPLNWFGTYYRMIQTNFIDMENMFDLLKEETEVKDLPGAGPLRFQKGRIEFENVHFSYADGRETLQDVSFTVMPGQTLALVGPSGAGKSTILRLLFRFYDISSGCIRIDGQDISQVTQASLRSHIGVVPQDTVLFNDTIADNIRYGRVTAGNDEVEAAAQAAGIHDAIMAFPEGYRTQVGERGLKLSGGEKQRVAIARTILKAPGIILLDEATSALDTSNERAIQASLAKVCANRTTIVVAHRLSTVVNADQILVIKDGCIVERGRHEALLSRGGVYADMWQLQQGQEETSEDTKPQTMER
# [16] = AML differentiation inducers, ER-HoxA9 marrow cells – cell-based, GFP/MAC1 double positive, flow cytometry, validation set, primary screen (AID 588685;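 active = differentiation response of at least 50%, scaled between solvent and reference control, from cells with both markers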;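 note: compound exposure lasts four days before antibody staining and flow analysis; 0% = DMSO wells and 100% = 5 µM fulvestrant positive control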); settings: stronger effect = higher value, normalized: vehicle 0, fulvestrant 100
SMILES,percent of DMSO control GFP [1],GFP response vs DMSO [2],percent response of DMSO control [3],GFP response vs DMSO [4],"GFP response, % of DMSO [5]",double positive events [6],vesicle binding response [6],inhibition [7],superoxide response (% of plate) [8],aptamer binding inhibition [9],response [10],inhibition [11],response [12],binding (% of control) [13],efflux inhibition (fraction of control) [14],inhibition [15],differentiation response [16]
Fc1ccc(NC(=S)Nc2ccccc2Cl)cc1,91.1% (inactive),133% (inactive),106% (inactive),78.7% (inactive),93.1% (inactive),63.7%,235% (inactive),20% (inactive),91.9% (inactive),3% (inactive),-6.11% (inactive),10.1% (inactive),0.15% (inactive),102% (inactive),0.37 (inactive),12% (inactive),-1.64% (inactive)
O=C(O)c1ccc(-c2ccc(O)c(F)c2)cc1,105% (inactive),105% (inactive),111% (inactive),98% (inactive),102% (inactive),60%,4700% (inactive),-1.49% (inactive),96.3% (inactive),-2% (inactive),-5.66% (inactive),-6.99% (inactive),3.09% (inactive),97.9% (inactive),-0.17 (inactive),-1% (inactive),-6.6% (inactive)
O=C(CCC(=O)c1cccs1)c1cccs1,99.5% (inactive),96.3% (inactive),107% (inactive),72.6% (inactive),86.5% (inactive),60.5%,125% (inactive),-4.52% (inactive),108% (inactive),3% (inactive),-4.9% (inactive),-11.3% (inactive),1.04% (inactive),91.5% (inactive),-0.1 (inactive),6% (inactive),-20% (inactive)
COc1cccc(C2CC(=O)C3=C(C2)Nc2ccccc2N(C(=O)CCC(=O)O)C3c2ccc(F)cc2)c1 (stereo unspecified),95% (inactive),149% (active),102% (inactive),89.1% (inactive),93.8% (inactive),64%,213% (inactive),11.3% (inactive),98% (inactive),4% (inactive),-3.62% (inactive),30.9% (inactive),-2.19% (inactive),102% (inactive),-0.13 (inactive),4% (inactive),-1.64% (inactive)
CCOC(=O)C1C(=O)OC2(CCOC(C)(C)C2)C1C(=O)OCC (stereo unspecified),109% (inactive),108% (inactive),102% (inactive),125% (inactive),108% (inactive),70.8%,8780% (inactive),10.5% (inactive),102% (inactive),5% (inactive),16.1% (inactive),-2.89% (inactive),-6.07% (inactive),102% (inactive),0.15 (inactive),6% (inactive),-4% (inactive)
O=C1CC2(CCCC2)CC(=O)N1CCCCN1CCN(c2ncccn2)CC1,102% (inactive),104% (inactive),96.6% (inactive),91.4% (inactive),106% (inactive),64.3%,1050% (inactive),7.85% (inactive),101% (inactive),3% (inactive),-19.5% (inactive),-0.56% (inactive),2.1% (inactive),101% (inactive),0.21 (inactive),9% (inactive),12% (inactive)
CC(C)[C@H](NC(=O)[C@@H]1CSCN1C(=O)OC(C)(C)C)C(=O)NCC1CCC(C(=O)O)CC1 (stereo partly specified),99.7% (inactive),97.4% (inactive),104% (inactive),84.6% (inactive),96.3% (inactive),64.5%,283% (inactive),-4.52% (inactive),82.1% (inactive),4% (inactive),-5.23% (inactive),-2.51% (inactive),3.84% (inactive),98.9% (inactive),0.01 (inactive),109% (active),0.8% (inactive)
COc1ccc(CN(CCC(c2ccccc2)c2ccc(OC(C)C)cc2)C(=O)CCl)cc1OC (stereo unspecified),101% (inactive),98.3% (inactive),107% (inactive),98% (inactive),99.7% (inactive),65.9%,249% (inactive),-3.57% (inactive),94.5% (inactive),4% (inactive),-6.05% (inactive),-14.7% (inactive),0.92% (inactive),93% (inactive),-0.2 (inactive),6% (inactive),13.9% (inactive)
CC(=O)NC(C(=O)NCC(N)=O)C(C)C (stereo unspecified) (Ac-[ξV]-Gly-NH2),104% (inactive),93% (inactive),111% (inactive),95.3% (inactive),97.3% (inactive),65.3%,195% (inactive),-7.72% (inactive),93.7% (inactive),-2% (inactive),-7.22% (inactive),-9.46% (inactive),0.49% (inactive),96.9% (inactive),-0.2 (inactive),0% (inactive),13.9% (inactive)
COc1cc(C(=O)N/C(=C\c2cn(C)c3ccccc23)C(=O)NCCCO)cc(OC)c1OC,102% (inactive),94.1% (inactive),107% (inactive),75.2% (inactive),88% (inactive),56.3%,215% (inactive),11.9% (inactive),99.7% (inactive),2% (inactive),5% (inactive),-0.03% (inactive),11.1% (inactive),100% (inactive),0.3 (inactive),7% (inactive),-15.2% (inactive)
Cc1cc(=O)oc2cc(OC(C)C(=O)NCC3CCCO3)ccc12 (stereo unspecified),101% (inactive),99.6% (inactive),104% (inactive),106% (inactive),102% (inactive),68.8%,554% (inactive),-14.1% (inactive),91.7% (inactive),3% (inactive),-0.14% (inactive),-3.92% (inactive),0.04% (inactive),96.8% (inactive),-0.28 (inactive),5% (inactive),-7.2% (inactive)
CSc1ccc(/C=N/N2CCN(Cc3ccc(C)cc3C)CC2)cc1,100% (inactive),99.7% (inactive),110% (inactive),97% (inactive),96.3% (inactive),61.9%,118% (inactive),-5.11% (inactive),97.2% (inactive),-2% (inactive),6.9% (inactive),7.81% (inactive),4.06% (inactive),103% (inactive),0.22 (inactive),25% (inactive),11.5% (inactive)
C#C[C@]1(O)CC[C@H]2[C@@H]3CCc4cc(OC)ccc4[C@H]3CC[C@@]21C,103% (inactive),104% (inactive),102% (inactive),126% (inactive),115% (inactive),63.7%,229% (inactive),3.14% (inactive),115% (inactive),-1% (inactive),-13.2% (inactive),31.4% (inactive),0.87% (inactive),108% (inactive),-0.04 (inactive),5% (inactive),-2.03% (inactive)
CC(=O)c1c[nH]c2ccc(C)cc2c1=O,97.4% (inactive),99.6% (inactive),97.7% (inactive),114% (inactive),94.9% (inactive),60.8%,228% (inactive),-85.1% (inactive),104% (inactive),0% (inactive),-3.59% (inactive),34.1% (inactive),-1.39% (inactive),101% (inactive),-0.31 (inactive),1% (inactive),-18.4% (inactive)
O=C(c1cc2cc(Br)ccc2o1)N1CCCC1,101% (inactive),106% (inactive),97.6% (inactive),139% (inactive),99.4% (inactive),56.9%,146% (inactive),-5.11% (inactive),93.6% (inactive),0% (inactive),-10.4% (inactive),-6.7% (inactive),0.97% (inactive),103% (inactive),-0.07 (inactive),9% (inactive),-3.11% (inactive)
O=C(O)c1ccccc1C(=O)OCCCCOC(=O)c1ccccc1C(=O)O,104% (inactive),85.6% (inactive),105% (inactive),82.2% (inactive),98.6% (inactive),64.9%,1380% (inactive),-0.45% (inactive),88% (inactive),6% (inactive),-3.48% (inactive),-4.07% (inactive),1.28% (inactive),92.7% (inactive),0.21 (inactive),2% (inactive),4.15% (inactive)
COCCCN1C(=O)/C(=C\c2cccs2)C(C(=O)OC)=C1C,99.9% (inactive),106% (inactive),92.9% (inactive),120% (inactive),99.4% (inactive),57.8%,4220% (inactive),6.4% (inactive),113% (inactive),2% (inactive),-6.32% (inactive),-12% (inactive),10.8% (inactive),102% (inactive),-0.06 (inactive),5% (inactive),-20% (inactive)
Cc1ccc(S(=O)(=O)N2CCC(C(=O)N[C@@H](C)C(=O)NC3CCS(=O)(=O)C3)CC2)cc1 (stereo partly specified),101% (inactive),96.6% (inactive),106% (inactive),89.3% (inactive),96.3% (inactive),57.7%,144% (inactive),12.3% (inactive),103% (inactive),4% (inactive),-1.25% (inactive),-5.24% (inactive),22.5% (active),103% (inactive),0.1 (inactive),13% (inactive),-13.3% (inactive)
